An excerpt weighted towards active compounds, which were near 2.7% of everything screened.
TCR-CD3 inh: inhibitors of human TCR-CD3 interaction; AID 651800; TAMRA-labeled TCR probe fluorescence, biochemical; 0.37% of 360,000 active; inhibition, % at 9.4 µM; in the data active = inhibition above about 19%;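 note: recombinant mutant TCR 2C K166C tagged with TAMRA read by polarization; 0% = receptor in buffer alone and 100% = receptor with positive control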
PAFAH1B2 inh: blocks human PAF acetylhydrolase 1b catalytic subunit 2 | P68402 | inhibition, % at 3.39 µM | 1.2% of 340,000 active | recombinant PAFAH1B2, FP-rhodamine activity probe, fluorescence polarization;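 active = inhibition above the mean of all tested compounds plus 3 SD, cut at about 24% in these data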;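 note: 0% = enzyme with DMSO and 100% = wells lacking PAFAH1B2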
pPAFAH inh: inhibitors of human plasma PAF acetylhydrolase (pPAFAH). Q13093. recombinant pPAFAH, FP-rhodamine probe fluorescence polarization. inhibition, % at 3.39 µM. 1.5% of 330,000 active;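 active = inhibition above the mean inhibition across the screen plus 3 SD, cut at about 25% in these data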;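 note: inhibitors block binding of the rhodamine activity-based probe so polarization drops; 0% = enzyme with DMSO and 100% = wells lacking pPAFAH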
Target sequence (Q13093 whole entry, looked up): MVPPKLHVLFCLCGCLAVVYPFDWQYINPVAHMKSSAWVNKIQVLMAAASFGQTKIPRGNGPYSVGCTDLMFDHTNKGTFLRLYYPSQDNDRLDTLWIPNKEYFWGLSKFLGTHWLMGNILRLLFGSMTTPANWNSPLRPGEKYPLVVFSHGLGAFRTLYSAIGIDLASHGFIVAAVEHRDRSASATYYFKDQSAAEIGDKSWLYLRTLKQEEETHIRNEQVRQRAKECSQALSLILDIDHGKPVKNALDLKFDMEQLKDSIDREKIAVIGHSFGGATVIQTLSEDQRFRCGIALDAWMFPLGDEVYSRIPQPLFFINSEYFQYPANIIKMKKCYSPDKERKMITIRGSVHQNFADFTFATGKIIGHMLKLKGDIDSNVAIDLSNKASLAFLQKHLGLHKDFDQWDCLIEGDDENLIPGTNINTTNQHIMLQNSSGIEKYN
PAFAH2 FP inh: PAFAH2 (human) inhibition. Q99487. recombinant PAFAH2, FP-rhodamine activity probe, fluorescence polarization. inhibition, % at 3.39 µM. 0.99% of 340,000 active;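 active = inhibition above the mean over all tested compounds plus 3 SD, cut at about 30% in these data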;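 note: inhibitors block probe labeling of enzyme so polarization drops; 0% = enzyme with DMSO and 100% = wells lacking PAFAH2 protein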
PAFAH1B3 FP inh: inhibitors of human PAFAH1B3; inhibition, % at 3.39 µM; Q15102; AID 492972; 0.28% of 340,000 active; recombinant PAFAH1B3, FP-rhodamine probe, fluorescence polarization;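 active = inhibition above the screen-wide average of all tested compounds plus 3 SD, cut at about 25% in these data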;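 note: 0% = enzyme with DMSO only and 100% = wells lacking PAFAH1B3 protein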
Target sequence (Q15102 whole entry, looked up): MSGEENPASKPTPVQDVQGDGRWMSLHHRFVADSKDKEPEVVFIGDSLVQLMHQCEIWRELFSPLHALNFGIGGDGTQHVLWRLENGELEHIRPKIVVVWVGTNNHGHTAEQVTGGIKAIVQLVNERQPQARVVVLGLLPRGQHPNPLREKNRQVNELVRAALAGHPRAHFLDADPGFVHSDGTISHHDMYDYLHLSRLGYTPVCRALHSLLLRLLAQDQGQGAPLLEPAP
* = called active by the depositor.

Results for CN(C)S(=O)(=O)c1cccc(C(=O)Nc2cc(Cl)ccc2O)c1 ?
TCR-CD3 inh: -5; PAFAH1B2 inh: 24*; pPAFAH inh: 4; PAFAH2 FP inh: -3; PAFAH1B3 FP inh: -3

What do the screens show for `O=C(CCN1CCN(S(=O)(=O)c2ccc(Cl)cc2)CC1)Nc1ccc(F)cc1`?
TCR-CD3 inh: 8; PAFAH1B2 inh: 25*; pPAFAH inh: -1; PAFAH2 FP inh: -5; PAFAH1B3 FP inh: 9

How did CCCOC(=O)CCCCCCCCC(O)CN1CCCCC1 (stereo not given) do in these assays?
TCR-CD3 inh: -4; PAFAH1B2 inh: 0; pPAFAH inh: -2; PAFAH2 FP inh: -1; PAFAH1B3 FP inh: 2

What do the screens show for `O=C(O)c1cccc(NS(=O)(=O)c2ccc3nnn(O)c3c2)c1`?
TCR-CD3 inh: 2; PAFAH1B2 inh: 1; pPAFAH inh: 2; PAFAH2 FP inh: -2; PAFAH1B3 FP inh: 8

Results for CCC(CC)NC(=O)COC(=O)c1ccc(OCc2ccc(C(C)=O)cc2OC)c(OC)c1 ?
TCR-CD3 inh: -1; PAFAH1B2 inh: -3; pPAFAH inh: 27*; PAFAH2 FP inh: 77*; PAFAH1B3 FP inh: 4

Results for O=C(OCc1nnc(-c2ccccc2)o1)c1ccc(Br)o1 ?
TCR-CD3 inh: 6; PAFAH1B2 inh: 2; pPAFAH inh: 10; PAFAH2 FP inh: 9; PAFAH1B3 FP inh: -4

How did COc1ccc(N2CC(O)=C(c3nc(-c4ccc(F)cc4)cs3)C2=N)cc1Cl do in these assays?
TCR-CD3 inh: -1; PAFAH1B2 inh: 0; pPAFAH inh: 8; PAFAH2 FP inh: 14; PAFAH1B3 FP inh: 3

How did Cc1ccc(S(=O)(=O)N2CCOCC2)cc1NC(=O)COC(=O)c1ccc(Cl)nc1 do in these assays?
TCR-CD3 inh: -1; PAFAH1B2 inh: 3; pPAFAH inh: 5; PAFAH2 FP inh: 7; PAFAH1B3 FP inh: 6

What do the screens show for `CCOc1cccc(CNc2ccc(O)cc2)c1OCc1ccc(Cl)cc1`?
TCR-CD3 inh: 16; PAFAH1B2 inh: 3; pPAFAH inh: 33*; PAFAH2 FP inh: 8; PAFAH1B3 FP inh: 8

How did COc1ccc(-c2nn(CCC(=O)O)cc2/C=C2\SC(N)=NC2=O)cc1 do in these assays?
TCR-CD3 inh: -7; PAFAH1B2 inh: 4; pPAFAH inh: -3; PAFAH2 FP inh: 3; PAFAH1B3 FP inh: 16

How did CC(NC(=O)COC(=O)c1cccnc1Cl)C12CC3CC(CC(C3)C1)C2 (stereo not given) do in these assays?
TCR-CD3 inh: -4; PAFAH1B2 inh: 51*; pPAFAH inh: 2; PAFAH2 FP inh: 45*; PAFAH1B3 FP inh: 2

What do the screens show for `COc1ccc(NC(=O)c2cc3ccccc3cc2O)cc1`?
TCR-CD3 inh: -4; PAFAH1B2 inh: 2; pPAFAH inh: 32*; PAFAH2 FP inh: 8; PAFAH1B3 FP inh: 11

How did O=C(CN(Cc1ccccc1)S(=O)(=O)c1ccc2c(c1)OCCO2)N/N=C/c1ccc(F)cc1 do in these assays?
TCR-CD3 inh: 8; PAFAH1B2 inh: -1; pPAFAH inh: 33*; PAFAH2 FP inh: -5; PAFAH1B3 FP inh: 3

Results for O=C(NCC1CCN(C(=O)C(=O)c2cc3ccccc3o2)CC1)c1ccncc1 ?
TCR-CD3 inh: 3

How did O=C(NCCN1CCOCC1)c1ccc(Cl)c(S(=O)(=O)NCc2ccccc2)c1 do in these assays?
TCR-CD3 inh: 3; PAFAH1B2 inh: 7; pPAFAH inh: 4; PAFAH2 FP inh: -3; PAFAH1B3 FP inh: 0

How did O=C(COC(=O)/C=C/c1ccc(OC(F)F)cc1)Nc1ccc(N2CCOCC2)cc1 do in these assays?
TCR-CD3 inh: -1; PAFAH1B2 inh: 3; pPAFAH inh: 8; PAFAH2 FP inh: 2; PAFAH1B3 FP inh: 4

What do the screens show for `O=C1c2ccccc2-c2onc3c(N4CCN(CCO)CC4)cc(N4CCN(C(=O)c5ccco5)CC4)c1c23`?
TCR-CD3 inh: 10; PAFAH1B2 inh: -58; pPAFAH inh: 29*; PAFAH2 FP inh: -109; PAFAH1B3 FP inh: -78

Results for CCOC(=O)C(=C1Nc2ccccc2N1)n1c(-c2ccco2)nc2ccccc21 ?
TCR-CD3 inh: 22*

What do the screens show for `CC(=O)C1=C(O)C(=O)N(c2ccc(S(N)(=O)=O)cc2)C1c1cccc([N+](=O)[O-])c1` (stereo not given)?
TCR-CD3 inh: 1; PAFAH1B2 inh: 3; pPAFAH inh: 3; PAFAH2 FP inh: -2; PAFAH1B3 FP inh: 1

How did COc1ccc(-n2cc(-c3ccccc3)c3c(NCCOCCO)ncnc32)cc1 do in these assays?
TCR-CD3 inh: -1; PAFAH1B2 inh: 0; pPAFAH inh: 28*; PAFAH2 FP inh: -8; PAFAH1B3 FP inh: 6

Results for CC(C)(C)C(=O)Nc1sc(-c2ccccc2)cc1C(=O)O ?
TCR-CD3 inh: 7; PAFAH1B2 inh: 9; pPAFAH inh: 7; PAFAH2 FP inh: 1; PAFAH1B3 FP inh: -3

Results for CC1(C)CC2CC(C)(CN2S(=O)(=O)c2cccc(C(N)=O)c2)C1 (stereo not given) ?
TCR-CD3 inh: -2; PAFAH1B2 inh: 29*; pPAFAH inh: 0; PAFAH2 FP inh: -2; PAFAH1B3 FP inh: 5

Results for Cc1[nH]c2ccc(C(=O)OC(C)C(=O)NCc3ccccc3)cc2c1C (stereo not given) ?
TCR-CD3 inh: -4; PAFAH1B2 inh: 6; pPAFAH inh: 9; PAFAH2 FP inh: 0; PAFAH1B3 FP inh: 6

What do the screens show for `COc1cc(N/C=C(\C(C)=O)c2ccccc2)cc(OC)c1`?
PAFAH1B2 inh: -2; pPAFAH inh: 31*; PAFAH2 FP inh: -7; PAFAH1B3 FP inh: 5

Results for O=C(/C=C/c1ccco1)NCCc1ccc(F)cc1 ?
TCR-CD3 inh: -2; PAFAH1B2 inh: 2; pPAFAH inh: 3; PAFAH2 FP inh: 7; PAFAH1B3 FP inh: 2

Results for CCOC(=O)c1c(-c2ccc(C)o2)csc1NC(=O)CSc1nncs1 ?
TCR-CD3 inh: 1; PAFAH1B2 inh: 1; pPAFAH inh: 25*; PAFAH2 FP inh: 0; PAFAH1B3 FP inh: 0

How did COC(=O)[C@]12C[C@H](CC(=O)N3CCCC3)C(=O)N(Cc3ccccc3)C1=C[C@H](C(C)(C)C)O[C@@H]2C do in these assays?
TCR-CD3 inh: 1

Results for COc1ccc(NC(=O)COC(=O)CN2C(=O)C3CCCCC3C2=O)cc1OC (stereo not given) ?
TCR-CD3 inh: -5; PAFAH1B2 inh: -7; pPAFAH inh: -1; PAFAH2 FP inh: 0; PAFAH1B3 FP inh: 16

How did Cc1ccc(CCNC(=O)C2CCCN(S(=O)(=O)c3c(C)nn(C)c3C)C2)cc1 (stereo not given) do in these assays?
TCR-CD3 inh: -6; PAFAH1B2 inh: 29*; pPAFAH inh: 5; PAFAH2 FP inh: -2; PAFAH1B3 FP inh: 10

How did COc1cc(OC)cc(C(=O)Nc2ccccc2-c2nnn(CC(=O)Nc3cc(C)on3)n2)c1 do in these assays?
TCR-CD3 inh: 6; PAFAH1B2 inh: -14; pPAFAH inh: -5; PAFAH2 FP inh: -28; PAFAH1B3 FP inh: -31

How did C/C(=N\Nc1nc2ccccc2c(=O)n1O)c1ccco1 do in these assays?
TCR-CD3 inh: 20*; PAFAH1B2 inh: 3; pPAFAH inh: 9; PAFAH2 FP inh: 7; PAFAH1B3 FP inh: 6

From PubChem
